The source of these data is PubChem BioAssay.

Inconclusive results are not listed. Activity calls are given as the source filed them.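 Rule for the calls, unless noted: active = aptamer binding inhibition above 30%, about 3 SD of noise from non-fluorescent compounds; inactive = inhibition at or below 30%.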

Experiment [1] is described as follows: yeast TOR pathway RPL19A-GFP modulators, primary screen, cell-based, S. cerevisiae, multiplex flow cytometry (AID 1862; in the data active = percent of DMSO control GFP below about 86%;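 note: lower values mimic rapamycin by blocking the RPL19A rise seen in DMSO cells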). To be noted: S. cerevisiae RPL19A-GFP strain, flow cytometry fluorescence, 3 h; at 10 µM; stronger effect = lower value. On the technique in general: Flow cytometry measures light scatter and fluorescence of single cells or particles in a stream.
A short description of experiment [2]: modulators of MEP2-GFP levels in yeast, primary screen, S. cerevisiae, multiplex flow cytometry (AID 1867;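 active = GFP response, as percent of the DMSO control, above the screen-wide mean plus 3 SD, about 139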;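 note: median GFP channel fluorescence of barcode-gated MEP2-GFP cells measured by flow cytometry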). Conditions: S. cerevisiae MEP2-GFP strain, 3 h, at 10 µM, stronger effect = higher value, 100% means same as DMSO wells.
Experiment [3] is described as follows: modulators of CIT2-GFP expression in yeast, primary screen, S. cerevisiae, GFP fusion, multiplex flow cytometry (AID 1870;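 active = percent response above a set limit, the screen-wide mean plus 3 SD, cut at about 130% in these data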;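 note: barcoded CIT2-GFP strain pooled with four other GFP strains with rapamycin as positive control; median GFP fluorescence per well over plate mean of DMSO wells so 100% = DMSO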). Conditions: 3 h, at 10 µM, stronger effect = higher value.
Experiment [4] is described as follows: modulators of LAP4-GFP expression in yeast, primary screen, S. cerevisiae, multiplex flow cytometry (AID 1873;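 active = GFP signal, as percent of the solvent control, above the screen mean plus 3 SD, about 149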). To be noted: 3 h, at 10 µM, stronger effect = higher value.
The nature of experiment [5]: modulators of AGP1-GFP expression in yeast TOR pathway, primary screen, cell-based, multiplex flow cytometry, S. cerevisiae (AID 1887;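 active = GFP signal above the screen-wide mean plus 3 SD, that is over about 124.5% of the solvent control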;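 note: AGP1-GFP fusion strain of S. cerevisiae within a five-strain barcoded multiplex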). To be noted: 3 h, at 10 µM, stronger effect = higher value.
Experiment [6] is described as follows: inhibitors of CD8+ T cell-vesicle binding, pilot screen, LFA-1/ICAM-1 modulator project, MLPCN validation set, flow cytometry (AID 2523;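 active = response below a set limit, under 55% cells CD8-positive and vesicle-bound, and CD8 cells' 90th-percentile brightness under 279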;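 for vesicle binding response: mean PE anti-B7-1 fluorescence of CD8+ cells relative to row control; 100% = QL9-loaded vesicles with DMSO vehicle in the same plate row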). Conditions: 2C mouse CD8+ T cells, at 7 µM, stronger effect = lower value; double positive events: measured here: CD8+/vesicle+ event percentage.
Experiment [7] deals with Integrin beta-1 (Homo sapiens) + Integrin alpha-4 (Homo sapiens) (UniProt P13612+P05556). Nature of the experiment: inhibition of HUTS-21 binding to VLA-4, pilot screen, VLA-4 allosteric modulator project, U937 cells, HUTS-21 mAb, flow cytometry, validation set (AID 2674;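 active = inhibition above 50%, about 3 SD of the validation set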;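 note: antibody binding induced by the VLA-4 ligand LDV present at three times its Kd; 0% = LDV ligand with antibody and no compound and 100% = antibody without LDV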). To be noted: HUTS-21 LIBS mAb binding, at 6.7 µM, stronger effect = higher value, binding induced by LDV ligand.

A short description of experiment [8]: superoxide lowering in aged yeast cells, pilot screen, validation compound set (AID 2706;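 active = superoxide response below 65% of plate, a cut near 3 SD across the whole screen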;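 note: yeast exposed to compound for one week at 30 degrees C before staining; 100% = mean of all compound wells on the same plate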). Conditions: S. cerevisiae aging, superoxide DHE fluorescence; at 10 µM; stronger effect = lower value.
Experiment [9] concerns the target Beta-adrenergic receptor kinase 1 (Homo sapiens) (UniProt P25098). Nature of the experiment: GRK2 binders displacing RNA aptamer, biochemical, validation, human GRK2, bead flow cytometry (AID 488806). Conditions: bead-bound GRK2, FAM-aptamer displacement, at 10 µM, stronger effect = higher value.
Experiment [10] concerns the target Beta-2 adrenergic receptor (Homo sapiens) (UniProt P07550). The experiment in a line: beta2AR agonists driving receptor internalization, pilot screen, cell-based, FAP fluorogen, flow cytometry, validation set (AID 504459;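 active = percent response above 42, roughly 3 SD of non-fluorescent test compounds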;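 note: agonist-driven loss of surface beta2AR via internalization measured by FAP dye flow cytometry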). Conditions: Am2.2-beta2AR cells, FAP surface receptor flow cytometry; at 10 µM; stronger effect = higher value.
The target of experiment [11] is AP-2 complex subunit beta (Homo sapiens) (UniProt P63010). The experiment in a line: inhibitors of arrestin peptide binding to AP2, pilot screen, biochemical, validation set, GST-AP2 beads, flow cytometry (AID 504541;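 active = inhibition above 54%, about 3 SD of non-fluorescent compounds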;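 note: AP2 carries R879A mutation and is captured from E. coli lysate; bead-bound FITC arrestin peptide fluorescence measuring arrestin peptide binding to AP2; 0% = DMSO wells and 100% = excess unlabeled arrestin peptide control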). To be noted: FITC arrestin peptide, at 10 µM, stronger effect = higher value, AP2 beta2 appendage fragment, R879A mutant.
Experiment [12] is described as follows: yeast V-ATPase proton transport modulators, S. cerevisiae, pHLuorin, HTS validation (AID 504600; in the data active = response above about 15%;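 note: plate controls were DMSO for no effect and reference compound for full effect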). Conditions: S. cerevisiae pHLuorin cytosolic pH, at 10 µM, stronger effect = higher value.
Experiment [13] deals with anti-desmoglein-3 scFv antibody binding to human DSG3. Nature of the experiment: inhibitors of anti-DSG3 scFv binding to DSG3, pilot screen, biochemical, validation compound set, bead-based, flow cytometry (AID 588368;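 active = binding below the plate cutoff, the plate median minus 3 SD, with a reading above zero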;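 note: signal is the median channel fluorescence of bead-bound GFP antibody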). To be noted: Protein G beads, DSG3-Fc, scFv-GFP binding, at 10 µM, stronger effect = lower value.
Experiment [14] in a line: inhibitors of fungal efflux pumps CDR1, CDR2, MDR1, pilot screen, validation compound set, multiplex, phenotypic (AID 588506;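 active = efflux inhibition above 0.42, the validation set average plus 4 SD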;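 note: Nile Red retained in cells so higher fluorescence means more efflux inhibition; 0 = negative control wells and 1 = enniatin B 25 µM full block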). Conditions: S. cerevisiae pump-expressing triplex, Nile Red efflux flow cytometry; at 10 µM; stronger effect = higher value; the pumps come from Candida albicans.
Experiment [15] has as its target ATP-binding cassette sub-family B member 6 (Homo sapiens) (UniProt Q9NP58). Nature of the experiment: ABCB6 transporter inhibitors, pilot screen, K562-ABCB6 cells, flow cytometry, validation set (AID 588550;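 active = inhibition above the screen-wide mean plus 3 SD, about 51%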;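 note: 0% = DMSO wells and 100% = benzethonium chloride 70 µM positive control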). To be noted: K562-ABCB6 porphyrin accumulation, 1 h, at 10 µM, stronger effect = higher value.
Experiment [16] can be described thus: promoters of myeloid differentiation in arrested cells, primary screen, cell-based, GFP/MAC1 double positive, flow cytometry, validation set (AID 588685;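 active = differentiation response of at least 50%, scaled between solvent and reference control, from cells with both markers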;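 note: compound exposure lasts four days before antibody staining and flow analysis; 0% = DMSO wells and 100% = 5 µM fulvestrant positive control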). Conditions: ER-HoxA9 marrow cells, stronger effect = higher value, normalized: vehicle 0, fulvestrant 100.

Chain of ATP-binding cassette sub-family B member 6 (Homo sapiens) (Q9NP58 whole entry, looked up): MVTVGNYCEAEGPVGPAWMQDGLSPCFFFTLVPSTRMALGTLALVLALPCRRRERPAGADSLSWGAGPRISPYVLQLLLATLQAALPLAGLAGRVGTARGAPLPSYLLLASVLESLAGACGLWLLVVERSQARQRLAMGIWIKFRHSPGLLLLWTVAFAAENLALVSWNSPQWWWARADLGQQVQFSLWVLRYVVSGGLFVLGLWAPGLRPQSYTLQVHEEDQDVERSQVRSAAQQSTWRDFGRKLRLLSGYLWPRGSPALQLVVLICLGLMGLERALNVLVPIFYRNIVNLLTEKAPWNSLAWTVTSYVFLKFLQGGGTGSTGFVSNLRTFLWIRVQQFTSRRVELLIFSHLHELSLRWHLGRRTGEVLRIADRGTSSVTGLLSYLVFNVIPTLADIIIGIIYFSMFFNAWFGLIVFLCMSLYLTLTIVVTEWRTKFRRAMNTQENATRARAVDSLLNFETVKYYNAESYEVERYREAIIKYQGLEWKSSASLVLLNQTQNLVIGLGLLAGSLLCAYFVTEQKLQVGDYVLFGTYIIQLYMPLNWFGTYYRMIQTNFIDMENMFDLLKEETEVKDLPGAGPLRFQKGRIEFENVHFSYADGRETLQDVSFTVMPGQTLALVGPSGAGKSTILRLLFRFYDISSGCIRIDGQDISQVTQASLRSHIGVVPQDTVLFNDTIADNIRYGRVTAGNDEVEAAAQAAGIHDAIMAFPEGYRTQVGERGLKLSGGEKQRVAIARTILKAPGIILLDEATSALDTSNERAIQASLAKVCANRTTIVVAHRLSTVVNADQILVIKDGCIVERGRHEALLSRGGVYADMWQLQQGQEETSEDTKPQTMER
Chain of Integrin beta-1 (Homo sapiens) + Integrin alpha-4 (Homo sapiens) (P05556 whole entry, looked up): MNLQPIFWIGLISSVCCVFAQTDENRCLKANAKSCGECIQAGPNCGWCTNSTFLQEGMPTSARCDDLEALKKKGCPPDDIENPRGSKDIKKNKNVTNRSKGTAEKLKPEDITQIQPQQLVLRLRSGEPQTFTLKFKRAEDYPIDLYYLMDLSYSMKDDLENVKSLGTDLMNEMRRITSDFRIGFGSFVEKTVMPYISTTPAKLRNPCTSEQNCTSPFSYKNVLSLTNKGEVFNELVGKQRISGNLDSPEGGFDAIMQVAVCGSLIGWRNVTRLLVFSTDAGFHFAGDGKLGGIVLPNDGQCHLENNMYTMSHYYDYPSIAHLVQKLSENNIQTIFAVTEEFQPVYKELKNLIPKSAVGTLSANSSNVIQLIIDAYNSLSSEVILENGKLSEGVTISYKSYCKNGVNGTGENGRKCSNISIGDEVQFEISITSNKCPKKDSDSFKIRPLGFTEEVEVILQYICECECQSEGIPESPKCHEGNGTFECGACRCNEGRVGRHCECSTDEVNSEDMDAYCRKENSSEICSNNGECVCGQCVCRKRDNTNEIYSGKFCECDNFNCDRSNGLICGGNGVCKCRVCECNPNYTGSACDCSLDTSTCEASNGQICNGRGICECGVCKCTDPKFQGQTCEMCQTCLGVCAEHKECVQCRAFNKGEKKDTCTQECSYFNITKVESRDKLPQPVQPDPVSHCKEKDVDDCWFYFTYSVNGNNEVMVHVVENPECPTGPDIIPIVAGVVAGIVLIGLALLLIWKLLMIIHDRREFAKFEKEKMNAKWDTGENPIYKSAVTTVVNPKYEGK
Chain of Integrin beta-1 (Homo sapiens) + Integrin alpha-4 (Homo sapiens) (P13612 whole entry, looked up): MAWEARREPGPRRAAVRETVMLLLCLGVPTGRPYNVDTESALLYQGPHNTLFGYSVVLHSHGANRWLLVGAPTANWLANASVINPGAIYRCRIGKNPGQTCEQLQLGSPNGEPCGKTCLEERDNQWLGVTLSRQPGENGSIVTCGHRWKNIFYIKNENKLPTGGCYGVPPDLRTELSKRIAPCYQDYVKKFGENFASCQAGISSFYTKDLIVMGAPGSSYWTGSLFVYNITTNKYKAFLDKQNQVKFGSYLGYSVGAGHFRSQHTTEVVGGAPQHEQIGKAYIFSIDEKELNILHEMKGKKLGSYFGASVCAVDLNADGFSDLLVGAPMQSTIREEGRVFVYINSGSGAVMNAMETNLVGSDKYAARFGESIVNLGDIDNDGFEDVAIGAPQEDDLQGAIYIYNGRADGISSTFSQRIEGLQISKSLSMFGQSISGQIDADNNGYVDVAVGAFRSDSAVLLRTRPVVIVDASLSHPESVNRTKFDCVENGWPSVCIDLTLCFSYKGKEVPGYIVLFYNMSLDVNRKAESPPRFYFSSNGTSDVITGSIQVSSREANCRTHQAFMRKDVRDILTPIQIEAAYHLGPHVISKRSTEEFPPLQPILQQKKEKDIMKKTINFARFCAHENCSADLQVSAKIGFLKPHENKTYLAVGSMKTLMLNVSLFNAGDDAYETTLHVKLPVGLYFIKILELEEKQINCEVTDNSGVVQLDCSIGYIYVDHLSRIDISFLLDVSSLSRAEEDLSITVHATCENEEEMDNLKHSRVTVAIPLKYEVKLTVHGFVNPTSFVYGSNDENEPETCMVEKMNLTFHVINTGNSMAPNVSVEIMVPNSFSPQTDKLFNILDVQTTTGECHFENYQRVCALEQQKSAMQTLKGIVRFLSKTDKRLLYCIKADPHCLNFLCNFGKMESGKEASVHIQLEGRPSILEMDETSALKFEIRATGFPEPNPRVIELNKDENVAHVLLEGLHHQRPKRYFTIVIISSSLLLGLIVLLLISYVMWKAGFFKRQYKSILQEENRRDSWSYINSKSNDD
Chain of AP-2 complex subunit beta (Homo sapiens) (P63010 whole entry, looked up, the tested form may be a part, one chain of several): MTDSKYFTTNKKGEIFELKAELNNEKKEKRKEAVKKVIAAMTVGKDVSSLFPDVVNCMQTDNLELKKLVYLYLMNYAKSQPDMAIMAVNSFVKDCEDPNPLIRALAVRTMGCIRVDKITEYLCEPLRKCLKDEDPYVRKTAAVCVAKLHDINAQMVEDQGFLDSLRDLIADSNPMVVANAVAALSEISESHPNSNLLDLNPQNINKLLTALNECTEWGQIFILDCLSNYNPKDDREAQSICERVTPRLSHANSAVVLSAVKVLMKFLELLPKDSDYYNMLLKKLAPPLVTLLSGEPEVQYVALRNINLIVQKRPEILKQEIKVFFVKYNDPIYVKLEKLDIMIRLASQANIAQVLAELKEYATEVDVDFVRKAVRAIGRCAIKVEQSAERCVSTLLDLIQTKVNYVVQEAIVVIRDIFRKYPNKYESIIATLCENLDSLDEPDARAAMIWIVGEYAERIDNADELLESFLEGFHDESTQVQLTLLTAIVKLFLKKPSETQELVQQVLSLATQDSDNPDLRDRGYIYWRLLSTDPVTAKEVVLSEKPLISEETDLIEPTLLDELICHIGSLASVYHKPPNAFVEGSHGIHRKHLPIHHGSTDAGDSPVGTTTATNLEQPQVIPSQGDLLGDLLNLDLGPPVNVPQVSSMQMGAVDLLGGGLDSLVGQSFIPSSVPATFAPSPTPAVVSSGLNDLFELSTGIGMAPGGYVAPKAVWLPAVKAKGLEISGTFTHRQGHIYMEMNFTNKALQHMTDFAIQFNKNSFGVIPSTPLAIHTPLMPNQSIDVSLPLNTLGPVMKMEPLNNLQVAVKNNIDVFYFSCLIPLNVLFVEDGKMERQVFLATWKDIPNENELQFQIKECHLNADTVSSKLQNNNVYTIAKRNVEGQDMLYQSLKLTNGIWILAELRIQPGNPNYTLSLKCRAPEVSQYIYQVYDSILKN
Chain of Beta-adrenergic receptor kinase 1 (Homo sapiens) (P25098 whole entry, looked up): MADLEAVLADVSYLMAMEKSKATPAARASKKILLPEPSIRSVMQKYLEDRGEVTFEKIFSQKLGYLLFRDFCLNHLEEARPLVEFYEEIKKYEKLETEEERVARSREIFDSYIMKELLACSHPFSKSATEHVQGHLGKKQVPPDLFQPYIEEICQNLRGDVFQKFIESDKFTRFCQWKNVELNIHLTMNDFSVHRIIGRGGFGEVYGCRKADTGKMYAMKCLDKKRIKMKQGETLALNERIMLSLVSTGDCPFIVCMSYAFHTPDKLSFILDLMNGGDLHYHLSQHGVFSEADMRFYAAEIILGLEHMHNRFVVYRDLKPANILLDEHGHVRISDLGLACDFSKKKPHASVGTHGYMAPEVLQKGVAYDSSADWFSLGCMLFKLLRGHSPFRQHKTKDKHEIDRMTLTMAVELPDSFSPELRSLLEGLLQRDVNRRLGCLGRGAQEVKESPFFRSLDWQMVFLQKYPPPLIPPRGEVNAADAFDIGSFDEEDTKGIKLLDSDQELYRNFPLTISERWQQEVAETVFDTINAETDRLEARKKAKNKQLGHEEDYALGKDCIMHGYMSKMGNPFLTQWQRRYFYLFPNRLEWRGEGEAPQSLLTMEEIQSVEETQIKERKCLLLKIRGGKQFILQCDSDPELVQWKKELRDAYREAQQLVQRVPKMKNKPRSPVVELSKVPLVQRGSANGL
Chain of Beta-2 adrenergic receptor (Homo sapiens) (P07550 whole entry, looked up): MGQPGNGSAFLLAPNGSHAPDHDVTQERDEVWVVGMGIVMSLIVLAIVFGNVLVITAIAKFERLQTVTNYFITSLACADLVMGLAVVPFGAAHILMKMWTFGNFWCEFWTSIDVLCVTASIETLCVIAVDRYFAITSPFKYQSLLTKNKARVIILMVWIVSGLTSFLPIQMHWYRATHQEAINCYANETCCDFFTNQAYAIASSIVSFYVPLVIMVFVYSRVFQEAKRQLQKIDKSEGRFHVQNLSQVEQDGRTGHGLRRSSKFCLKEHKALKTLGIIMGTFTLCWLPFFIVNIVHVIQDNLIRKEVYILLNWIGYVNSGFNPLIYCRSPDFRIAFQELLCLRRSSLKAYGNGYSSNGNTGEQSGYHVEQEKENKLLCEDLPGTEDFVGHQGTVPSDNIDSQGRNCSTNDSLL

By inhibition is commonly meant the change of the read-out against control, counted positive when it falls. For `CCCNCC(O)COc1ccccc1C(=O)CCc1ccccc1` (stereo not drawn), the percent of DMSO control GFP in experiment [1] was 101% (inactive). Also, the GFP response vs DMSO in experiment [2] was 110% (inactive); in experiment [4], 88.7% (inactive). Besides, in experiment [3], the percent response of DMSO control was 89.6% (inactive). Besides, in experiment [5], the GFP response, % of DMSO is 92.9% (inactive). Besides, the double positive events in experiment [6] amounted to 62.4%. Also, the vesicle binding response in experiment [6] was 894% (inactive). Also, the inhibition was 21.3% (inactive) in experiment [7], -4.07% (inactive) in [11] and -1% (inactive) in experiment [15]. The superoxide response (% of plate) in [8] was 98.6% (inactive). Also, the aptamer binding inhibition in experiment [9] is 3% (inactive). For the same molecule, the figures for the response in experiment [10] and in experiment [12] were -7.14% (inactive) and 0.31% (inactive), respectively. Moreover, the binding (% of control) in experiment [13] is 100% (inactive). Moreover, in [14], the efflux inhibition (fraction of control) is 0.11 (inactive). Besides, the differentiation response in experiment [16] is -0.73% (inactive).
Consider `Nc1ccc(-c2nc3ncccc3o2)c(Cl)c1`, for which the percent of DMSO control GFP in experiment [1] is 97.8% (inactive). The GFP response vs DMSO in experiment [2] is 103% (inactive); in [4], 112% (inactive). Moreover, in [3], the percent response of DMSO control was 97.7% (inactive). Besides, the GFP response, % of DMSO in experiment [5] was 98.6% (inactive). Further, in experiment [6], the double positive events was found to be 56.7%. In addition, in experiment [6], the vesicle binding response is 243% (inactive). The inhibition in experiment [7] is -15.4% (inactive); in [11], -5.26% (inactive); in experiment [15], 6% (inactive). The superoxide response (% of plate) in experiment [8] was 118% (inactive). In addition, the aptamer binding inhibition in experiment [9] was 0% (inactive). Besides, the response in experiment [10] is 0.9% (inactive); in experiment [12] it was 61.4% (active). For the same molecule, in experiment [13], the binding (% of control) is 103% (inactive). In addition, the efflux inhibition (fraction of control) in [14] is 0.15 (inactive). Besides, in [16], the differentiation response is 4% (inactive).
`Cc1ccsc1/C=C/C1=NCCCN1C`: in experiment [1], the percent of DMSO control GFP is 106% (inactive). Further, the GFP response vs DMSO is 104% (inactive) in experiment [2] and 103% (inactive) in experiment [4]. Besides, the percent response of DMSO control in experiment [3] is 112% (inactive). The GFP response, % of DMSO in experiment [5] is 118% (inactive). This molecule also yielded a double positive events in experiment [6] of 67.3%. For the same molecule, in [6], the vesicle binding response is 168% (inactive). For the same molecule, the inhibition in [7] was -34.6% (inactive); in experiment [11], -5.94% (inactive); in experiment [15], 1% (inactive). Further, in [8], the superoxide response (% of plate) is 104% (inactive). Also, in experiment [9], the aptamer binding inhibition is 1% (inactive). The response in [10] was 3.43% (inactive); in [12], 1.52% (inactive). Moreover, the binding (% of control) in [13] is 104% (inactive). Further, the efflux inhibition (fraction of control) in experiment [14] was -0.135 (inactive). Moreover, the differentiation response in [16] is -3.11% (inactive).
For `CC(C)OC(=O)C1C2C=CC3(CN(CC4CCCO4)C(=O)C13)O2` (stereo not drawn), in [1], the percent of DMSO control GFP was 99.1% (inactive). Also, the GFP response vs DMSO was 104% (inactive) in experiment [2] and 117% (inactive) in experiment [4]. The percent response of DMSO control in [3] was 98.6% (inactive). Further, the GFP response, % of DMSO in experiment [5] is 102% (inactive). Further, in [6], the double positive events is 58.9%. Further, the vesicle binding response in experiment [6] was 152% (inactive). The inhibition in experiment [7] was -4.52% (inactive); in [11], -4.29% (inactive); in experiment [15] it was 7% (inactive). In addition, in [8], the superoxide response (% of plate) was 100% (inactive). For the same molecule, in experiment [9], the aptamer binding inhibition was 1% (inactive). Besides, the response in experiment [10] was 1.99% (inactive); in experiment [12], -0.97% (inactive). Besides, the binding (% of control) in experiment [13] was 98% (inactive). Also, in experiment [14], the efflux inhibition (fraction of control) was 0.19 (inactive). Besides, the differentiation response in experiment [16] is -16.8% (inactive).
